# In all, about 43,000 compounds went through this assay and about 200 (0.47%) were called active. Not shown: some 12% with an inconclusive outcome. The call rests on the fitted dose curve; in most records, active means well fitted cell-killing curve with a large enough effect; inconclusive means small, poorly fitted or top-dose-only effect, or effect the other way; inactive means flat fitted curve, though single readings scatter. The full list was thinned out, with actives kept by preference.
# Assay: Cell viability qHTS assay in S16 Pmp22-F2sN cells; further: nearly all actives have a fitted effect of over 65% in size
# Conditions: S16 Pmp22-F2sN Schwann cells (luciferase reporters placed in the Pmp22 gene) viability, CellTiter-Glo, 24 h; series mostly up to 57.5 µM; activity change, negative = cytotoxicity: at the top concentration
# From the text: Assay Provider: Jim Inglese Ph.D. National Center for Advancing Translational Science, National Institutes of Health, Rockville, MD CMT is a heterogeneous group of neurological disorders that affect approximately 1 in 2,500 people. In particular, the most common form of CMT, CMT1A is genetically linked to the duplication of the PMP22 gene which leads to Schwann cell overexpression, thus manifesting itself as a typical case of dose-sensitive diseases. To identify small molecule compounds that can mediate the expression of PMP22 we developed a phenotypic assay screening strategy by utilizing genome editing techniques to construct Schwann cell lines containing novel reporter technology to monitor the transcriptional or translational regulation of PMP22. For high sensitivity we use a bioluminescent reporter system embedded in the 3' UTR of the PMP22 gene (S16(c9) Pmp22-F2sN) to identify compounds that inhibit gene expression. […] We can further discriminate the effect of all transcriptionally active molecules on PMP22 translation or stability with an assay that incorporates a short NLuc peptide (HiBiT) at the C-terminus of expressed PMP22 (S16(f8) PMP22-HiBiT) allowing alpha complementation and luminescence detection of membrane-associated PMP22 protein. These assays were screened against the NCATS Sytravon Library Collection. Miniaturization of these assays to 1536-well plate format for quantitative high throughput screening (qHTS) yielded rich data sets immediately from the qHTS assay (S16(c9) Pmp22-F2sN), when compared with data from a cell viability assay (Cell TiterGlo) to identify compounds that decreased the output signals through cellular toxicity to streamline the selection process of actives for subsequent characterization using the HiBiT assay (S16(f8) PMP22-HiBiT).
# Cell viability assay in S16 Pmp22-F2sN cells PROTOCOL TABLE (format as described by Inglese J, Shamu CE and Guy RK. 2007) SEQUENCE No. (e.g., 1, 2, 3, etc.); […] (e.g., Cells, Incubation, Reagent, etc.); VALUE and DESCRIPTION. 1. Cells. Add 500-1,000 cells in 4 uL in growth media (DMEM High Glucose, No Phenol Red media + 10% heat-inactivated FBS + 1% Pen/Strep supplemented media) per well into Greiner 1536-well white/solid bottom high base, TC-treated plates. 2. Compounds. Library compounds and controls added at 23nL per well, transferred by Pin Tool. 3. Incubation. Incubate plates at 37C, 5% CO2, 95% RH for 24 h. 4. Reagent. Add 3uL CellTiter-Glo per well of Greiner 1536-well plates. 5. Incubation. Incubate plates at room temperature for 15 min., protect from light. 6. Detector. FLuc luminescence measured using CCD-based camera (Viewlux). NOTES (numbers refer to Sequence numbers above; values are from representative experiments) 6. Luminescence Read: Clear filter; Exposure = 1 sec, Gain = High, Speed = Slow, Binning = 2X REFERENCES: 1. Inglese J, Shamu CE and Guy RK, Reporting data from high throughput screening of small molecule libraries, Nature Chemical Biology, 2007, 3(8): 438-441. doi.org/10.1038/nchembio0807-438 2. Yasgar A, Shinn P, Jadhav A, Auld DS, Michael S, Zheng W, Austin CP, Inglese J and Simeonov A, Compound Management for Quantitative High-Throughput Screening. J. Assoc. Lab. Auto., 2008, 13: 79-89. doi: 10.1016/j.jala.2007.12.004
# On the % scale 0 is the no-effect control and ±100 the full control effect; potency means the concentration at half of the fitted maximal effect.
SMILES,"activity change, negative = cytotoxicity",Potency
CC(=O)N1CCCc2cc(S(=O)(=O)N3CCCC(C(=O)NCc4ccc(Cl)cc4)C3)ccc21 (stereo not drawn),-24.1% (inactive),–
COc1cccc(C(=O)NCc2ccc3c(c2)CCN3C(=O)c2ccncc2)c1,-2.11% (inactive),–
Cc1ccsc1CN(C(=O)c1oc2ccc(Br)cc2c1C)C1CCS(=O)(=O)C1 (stereo not drawn),-28.5% (inactive),–
CCC(CC)C(=O)N1CCc2cc(OC)c(OC)cc2C1COc1ccc(F)cc1 (stereo not drawn),0.184% (inactive),–
COC(=O)c1ccc(NC(=O)c2cc(S(=O)(=O)N3CCC(C)CC3)cn2C)cc1,-14.5% (inactive),–
COc1ccc(C)cc1NC(=O)C(=O)NCCc1sc(-c2cccc(C)c2)nc1C,15.9% (inactive),–
Cc1cccc(OCC(=O)N(Cc2ccc(C(C)C)cc2)Cc2ccco2)c1C,-22% (inactive),–
CCCCS(=O)(=O)c1oc(-c2cccs2)nc1S(=O)(=O)c1ccccc1,–,2.51 µM (active)
CCOc1ccc(NC(=O)CCC(=O)N2CC(C)Oc3ccc(C)cc32)cc1 (stereo not drawn),6.01% (inactive),–
Cc1ccc2nc(COc3ccccc3NC(=O)Nc3ccc(F)c(Cl)c3)cc(=O)n2c1,-13.1% (inactive),–
Cc1cc2nc(-c3ccc(NC(=O)c4cc5ccccc5o4)cc3)oc2cc1C,-0.614% (inactive),–
CNC(=O)CN1C(=O)c2cccnc2Sc2ccccc21,0.0311% (inactive),–
Cc1cccc2c1-c1sc(C(=O)Nc3ccc(F)cc3F)cc1CO2,4.55% (inactive),–
COc1cccc(CNC(=O)Cn2c(=O)c3cccn3c3ccc(F)cc32)c1OC,-1.88% (inactive),–
CCOc1ccc(N(CC)C(=O)C2CCN(S(=O)(=O)c3cccc4nonc34)CC2)cc1,17% (inactive),–
CCCCN(CC)CCCNC(=O)c1nn(C)c2c1CSc1ccccc1-2,-3.98% (inactive),–
CCc1cccc(NC(=O)CCNS(=O)(=O)c2cccc3nonc23)c1,5.94% (inactive),–
COc1ccc(NC(=O)c2sc3nc(-c4cc5cccc(OC)c5oc4=O)[nH]c(=O)c3c2C)cc1,6.82% (inactive),–
CCOC(=O)C1CCN(S(=O)(=O)c2ccc3c(c2)N(C)C(=O)CC(=O)N3C)CC1,9.53% (inactive),–
COc1ccccc1CNC(=O)CS(=O)(=O)c1cccc2nsnc12,1.47% (inactive),–
Cc1ccc2c(c1)N(C(=O)CCC(=O)NCc1ccccc1F)CC(C)O2 (stereo not drawn),16.2% (inactive),–
COc1ccc(S(=O)(=O)c2c(Nc3ccc(C)cc3)sc(C(=O)c3ccc(C)cc3)c2N)cc1,8.68% (inactive),–
CC(C)Oc1ccc(CNC(=O)C2CCN(c3nc4ccccc4n(C)c3=O)CC2)cc1,8.64% (inactive),–
COc1ccc(Cl)cc1NC(=O)c1sc2nc3c(cc2c1N)CN(C)CC3,19.1% (inactive),–

SMILES,"activity change, negative = cytotoxicity",Potency
Cc1c(C)n(Cc2ccc(Cl)cc2)c2ccc(C(=O)NCCc3ccc(S(N)(=O)=O)cc3)cc12,-7.69% (inactive),–
COC(=O)c1c(NC(=O)C(C)Oc2ccc(Cl)c(C)c2)sc(C)c1C (stereo not drawn),0.0514% (inactive),–
COc1cn(CC(=O)Nc2cccc(C)c2C)c(CN2CCCCC2)cc1=O,-2.31% (inactive),–
COc1ccc(C(F)(F)F)cc1NC(=O)c1sc2nc(-c3cccs3)ccc2c1N,-23.1% (inactive),–
CCOc1ccc(OCC)c(NC(=O)CN(c2ccc(C)cc2)S(=O)(=O)c2c(C)n[nH]c2C)c1,9.54% (inactive),–
COc1ccc(CCNC(=O)CCCn2c(=O)c3ccccc3n(Cc3ccc(C)cc3)c2=O)cc1OC,15.9% (inactive),–
COc1cccc(N2CCN(S(=O)(=O)c3ccc4c(c3)CCCN4C(C)=O)CC2)c1,-1.03% (inactive),–
Cc1ccc2nc(CN3CCN(S(=O)(=O)c4ccc(C)c(C)c4)CC3)oc2c1,10.1% (inactive),–
Cc1cc(C)cc(-n2ccnc2SCC(=O)Nc2nc3ccccc3s2)c1,13.1% (inactive),–
COc1ccc(N2CCN(S(=O)(=O)c3ccc(-c4coc(C)n4)cc3)CC2)cc1,-6.43% (inactive),–
COc1ccc(NC(=O)CN2C(=O)COc3ccc(S(=O)(=O)N4CCOCC4)cc32)cc1,19.3% (inactive),–
O=C(CN1CCN(Cc2ccc(Cl)cc2)C1=O)NCc1ccc(F)cc1,1.11% (inactive),–
CCc1nn(CC(=O)N2CCN(c3ccc(Cl)cc3)CC2)c(=O)c2cc3occc3n12,1.57% (inactive),–
COc1ccc(C2c3c(oc4ccccc4c3=O)C(=O)N2Cc2ccc3c(c2)OCO3)cc1 (stereo not drawn),-4.77% (inactive),–
CCOc1ccc(NC(=O)Cn2cc(C(=O)c3ccc(C)cc3)c(=O)c3cc4c(cc32)OCCO4)cc1,-0.757% (inactive),–
Cc1cccc(-n2ncc(C(=O)N3CCC(C)CC3)c2C2CCN(C(=O)OC(C)(C)C)CC2)c1,-0.159% (inactive),–
COc1c(Cl)cc(Cl)cc1C(=O)Nc1cccc2cccnc12,3.69% (inactive),–
CCCNC(=O)C1CCN(c2nc3ccc(C)cc3[nH]2)CC1,12.1% (inactive),–
Cc1ccc(C)c(NC(=O)CSC2=Nc3ccccc3N=C(c3ccc(F)cc3)C2)c1,-2.61% (inactive),–
COc1cc(C(=O)NCC(c2ccc(Cl)cc2)N2CCOCC2)cc(OC)c1OC (stereo not drawn),0.597% (inactive),–
CCCSc1ncc(Cl)c(C(=O)Nc2sc3c(c2C(=O)NCCOC)CCCC3)n1,1.52% (inactive),–
CCOC(=O)c1ccc(NC(=O)Cn2cc(S(=O)(=O)Cc3ccccc3F)c3ccccc32)cc1,12.9% (inactive),–
COc1cccc2cc(-c3nc(Cl)c4c5c(sc4n3)CC(C)CC5)c(=O)oc12 (stereo not drawn),6.33% (inactive),–
COCCNC(=O)CSc1c(C)cnc2c1c(=O)n(C)c(=O)n2C,2.19% (inactive),–

SMILES,"activity change, negative = cytotoxicity",Potency
CCOC(=O)C1CCN(c2csc3ccc(C)cc3c2=O)CC1,3.59% (inactive),–
COc1cc(C(=O)N2CCN(C(=O)COc3cccc(C)c3)CC2)cc(OC)c1OC,8.68% (inactive),–
Cn1c(=O)[nH]c(=O)c2c1nc(NCCc1ccccc1)n2Cc1ccc(F)cc1,-27.5% (inactive),–
COc1ccc(CN2CCc3nc(Nc4ccccc4)ncc3C2)c(OC)c1OC,-0.963% (inactive),–
COc1ccc(-n2c(SC)nc3sc4c(c3c2=O)CCN(C(C)=O)C4)cc1,2.85% (inactive),–
CC(=O)N1CCCc2cc(S(=O)(=O)N3CCCC(C(=O)N4CCN(c5cccc(Cl)c5)CC4)C3)ccc21 (stereo not drawn),–,25.1 µM (active)
CCOc1ccc(CNC(=O)c2cc(-c3ccc(Cl)s3)nc3ccccc23)cc1,8.53% (inactive),–
Cc1ccc(Nc2c(-c3ccc(Cl)cc3)nc3sccn23)c(C)c1,28.2% (inactive),–
O=c1cc(CSc2ncn[nH]2)[nH]c2ccc(F)cc12,0.415% (inactive),–
Cc1ccccc1C(=O)Nc1cc(C)c(O)c(-c2nc3ccccc3o2)c1,17% (inactive),–
CCOc1ccc(C(NC(=O)c2cc(OC)c(OC)c(OC)c2)c2cc(Cl)c3cccnc3c2O)cc1 (stereo not drawn),–,1.78 µM (active)
CC(C)Cn1c(-c2ccc(S(=O)(=O)N3CCOCC3)cc2)csc1=Nc1cc(Cl)ccc1Cl,1.99% (inactive),–
CCN(CC)CCNC(=O)Cn1ncc2c3ccccc3n(Cc3ccccc3C)c2c1=O,-15.4% (inactive),–
CCOc1ccc(-c2cc3nc(C4CCN(C(=O)OC(C)(C)C)CC4)c(C(=O)Nc4ccc(C(=O)OC)cc4)cn3n2)cc1,4% (inactive),–
CCC(Sc1nc2n[nH]c(C)c2c(=N)n1-c1ccccc1Cl)C(=O)N(CC)CC (stereo not drawn),-12.7% (inactive),–
COc1cc(OC)c(NC(=O)c2cc(S(=O)(=O)N3CCCC3)cn2C)cc1Cl,1.12% (inactive),–
CCNS(=O)(=O)c1ccc(NC(=O)CSc2nc(-c3ccco3)cc(C(F)(F)F)n2)cc1,-17.6% (inactive),–
COC(=O)c1ccc(NC(=O)CSc2n[nH]c(-c3ccccc3)n2)cc1,13.3% (inactive),–
CSc1oc(-c2cccs2)nc1S(=O)(=O)c1ccc(Br)cc1,-0.0965% (inactive),–
COc1cc(CNC(=O)c2cc3n(n2)CCCN(Cc2cccc(F)c2)C3=O)cc(OC)c1OC,4.68% (inactive),–
CCCN(CCC)CCNC(=O)c1ccc2c(c1)NC(=O)C(CS(=O)(=O)Cc1cccc(Br)c1)N2 (stereo not drawn),4.02% (inactive),–
CCCNC(=O)C1CCC(Cn2c(=O)c3sccc3n(Cc3ccccc3F)c2=O)CC1 (stereo not drawn),-1.73% (inactive),–
CCc1c(C)sc(NC(=O)C2c3ccccc3Oc3ccccc32)c1C(=O)OC(C)C,0.223% (inactive),–
Cc1ccc(O)c(NC(=O)CCS(=O)(=O)c2nc(-c3ccc4c(c3)OCO4)cc(C(F)(F)F)n2)c1,0.975% (inactive),–

SMILES,"activity change, negative = cytotoxicity",Potency
CC(=O)c1ccc(NC(=O)CCc2nc(-c3ccc(C)cc3)no2)cc1,-13.9% (inactive),–
Cn1ccc2cc(S(=O)(=O)N3CCCC(C(=O)NCc4ccccc4F)C3)ccc21 (stereo not drawn),-1.54% (inactive),–
Cc1cccc(-n2ncc(C(=O)N3CCc4ccccc4C3)c2C2CCN(C(=O)OC(C)(C)C)CC2)c1,-9.84% (inactive),–
Cc1c(-c2cccc(NC(=O)C(C)(C)C)c2)nc2ncccn12,9.29% (inactive),–
COc1ccccc1NC(=O)c1sc2nc(C)c(C(=O)Nc3ccc(Cl)cc3)c(-c3ccc(Br)cc3)c2c1N,–,14.1 µM (active)
COc1ccc(CCNC(=O)CCCn2c(=O)c3ccccc3n(Cc3ccc(F)cc3Cl)c2=O)cc1OC,-1.56% (inactive),–
O=C(CC1C(=O)N(c2ccccc2)C(=O)N1CCc1cccs1)Nc1ccc(F)cc1 (stereo not drawn),-17.5% (inactive),–
O=C(NCCCO)C(=O)Nc1c2c(nn1-c1ccc(F)cc1)CSC2,-15.3% (inactive),–
COc1ccc(CC(=O)NCCc2sc3nc(-c4ccc(OC)cc4)nn3c2C)cc1,-14.4% (inactive),–
Cc1ccc(OCC(=O)Nc2ccc(Cl)c(-c3nc4ccccc4[nH]3)c2)cc1C,-0.793% (inactive),–
CCc1ccccc1NC(=O)Cc1ccc(NC(=O)N2CCCCc3ccccc32)cc1,14.9% (inactive),–
Cc1ccc(NC(=O)Cn2nnc3sc4c(c3c2=O)CCC(C)C4)cc1 (stereo not drawn),10.1% (inactive),–
CN(CC(=O)Nc1ccccc1F)S(=O)(=O)c1ccc2c(c1)c(=O)n(C)c(=O)n2C,15.6% (inactive),–
COc1cc(OC)cc(C(=O)Nc2c(C(=O)Nc3ccc(F)cc3)oc3ccccc23)c1,-0.156% (inactive),–
Cc1ccccc1NC(=O)c1cc2c([nH]c1=O)CC(C)(C)CC2=O,10.8% (inactive),–
Cc1ccc(C)c(N2CCN(C(=O)Cn3ncc4c(=O)oc5ccc(C)cc5c43)CC2)c1,4.69% (inactive),–
Cc1nnc(SCc2cc(=O)c3cc(F)ccc3[nH]2)n1C,12.3% (inactive),–
CCOCCn1ccc2c(OCC(=O)NCc3ccc(C)cc3)cccc2c1=O,-27.9% (inactive),–
Cc1cccc(NC(=O)CSc2nc3c([nH]c4ccccc43)c(=O)n2-c2cc(C)cc(C)c2)c1,7.62% (inactive),–
COc1ccc(CCNC(=O)c2cn(C)c3ccc(S(=O)(=O)N(C)C4CCCCC4)cc3c2=O)cc1OC,-12.3% (inactive),–
Cc1ccc(N(CC(=O)NCc2ccc(Cl)cc2)S(=O)(=O)N(C)C)cc1,13.9% (inactive),–
